Source: PubChem
These entries were drawn from the full list.
aSyn 5UTR act – Activators via SNCA 5'UTR binding, MLPCN; AID 1814; alpha-synuclein 5'UTR reporter, activators screen; activity score, % (tested at 7.5 µM), hits read low; 300,000 compounds, 7.1% hits; in the data active means activity score below about -60%
* hit, by the source's call.

SMILES	aSyn 5UTR act
Cc1c(C)n(C)c2ccc(C(=O)NCCc3ccco3)cc12	-74.4*
O=C(NCc1ccccn1)c1ccc(-c2ccccc2)cc1	-106.6*
CCn1c(O)c(/C=C2\C=NN=C2c2ccccc2)sc1=S	67.0
COc1cccc(-c2cc(=O)c3cc(NC(=O)c4ccc(N(C)C)cc4)ccc3[nH]2)c1	115.0
CCC(NC(=O)Nc1nnc(C(F)(F)F)s1)(C(F)(F)F)C(F)(F)F	108.9
CC(C)n1cc(NC(=O)c2cc(-c3ccccc3)on2)cn1	-218.3*
Cc1ccc(Nc2nc(CSc3nnc(-c4ccccc4)n3C)cs2)cc1	-67.9*
O=[N+]([O-])c1cc([N+](=O)[O-])c2cc3ccccc3nc2c1	-176.0*
Cc1ccc(CN=c2c([N+](=O)[O-])nn(-c3ccc(Cl)cc3)n2O)cc1	-68.9*
CN(C)/C=N/c1ncc(C(=O)c2ccc(Cl)cc2)s1	-72.4*
C/C(=N/NC(=O)c1ccc(Br)o1)c1cccs1	-72.9*
Cc1cccc(-c2noc(Cc3ccc(Cl)cc3)n2)c1	-98.2*
CC(=O)Nc1cccc(-c2csc(Nc3cc(C)ccn3)n2)c1	-63.1*
COc1cc2ccccc2cc1C(=O)Nc1ccc(CN2CCOCC2)cc1	-112.2*
Cc1c(Cl)c([N+](=O)[O-])nn1CCCC(=O)NCCc1ccccc1	-63.8*
O=C(Nc1ccc(F)cc1)NC1CCCCC1	-111.2*
Cc1cccc2nc(=S)n(C(=O)c3ccco3)n12	-220.9*
O=C(Nc1cccc(C(F)(F)F)c1)c1cnc2n(c1=O)CCS2	-107.9*
C=CCNc1nc(Cl)nc(Nc2ccccc2)n1	-71.6*
Nn1c(SCc2ccc(F)cc2)nnc1-c1ccccn1	-68.3*
O=C(CSc1n[nH]c(-c2ccccc2)n1)Nc1ccc(N2CCOCC2)cc1	-68.1*
CC1CCC(NC(=O)Cn2cc3c(n2)CCCC3)CC1 (stereo not drawn)	-156.6*
Cc1ccc(-c2nc(-c3ccncc3)no2)cc1Cl	-98.7*
COc1ccc(C)c2sc(N(CCCN(C)C)C(=O)c3ccc4c(c3)OCCO4)nc12	-97.0*
CC(=O)c1ccc(NC(=O)CSc2nccn2CCc2ccccc2)cc1	-128.2*
SMILES	aSyn 5UTR act
C=C(C)CSc1nc2ncc(Cl)cc2[nH]1	-73.7*
O=C(CCN1C(=O)/C(=C\c2ccccc2F)SC1=S)N1CCCCC1	-116.7*
CSC1=NC(C(Cl)(Cl)Cl)N=C(c2ccc(C)cc2)N1 (stereo not drawn)	118.2
Cc1ccc(O)c(N=Nc2ccc(S(=O)(=O)N3CCCC3)cc2)c1	-70.2*
COc1ccc(-c2nc3ccccc3o2)cc1OC	-82.4*
O=C(Oc1ccc(-c2cnc3ccccc3n2)cc1)c1ccco1	-80.8*
O=C(Nc1cc2ccccc2oc1=O)c1ccccc1	73.7
Cc1cccc(OCc2nc3ccccc3n2C)c1	-140.3*
Cc1cccc(Cc2nnc(CCC(=O)N(CC3CC3)CC3CCCO3)o2)c1 (stereo not drawn)	-111.9*
NC(=O)N/N=C/c1ccc(-c2cccc(C(F)(F)F)c2)o1	-84.1*
O=C1CCC/C(=N/NC(=O)c2sc3ccccc3c2Cl)C1	-89.7*
COc1cc2cc(C#N)c(SCC(=O)N3CCOCC3)nc2cc1OC	-74.4*
FC(F)Sc1ccc(Nc2ncnc3nc[nH]c23)cc1	-73.3*
COc1ccc(OC)c(C(=O)Cn2nnc(-c3ccc(N4CCOCC4)cc3)n2)c1	-135.0*
S=C(c1ccc(-c2ccccc2)cc1)N1CCOCC1	64.5
CCn1cnc2cc(NC(=O)c3cccs3)ccc21	-109.2*
N/C(=N\OC(=O)c1cccnc1)c1ccc(Cl)cc1Cl	-152.7*
OC(c1cc(-c2ccc(C(F)(F)F)cc2)nc(C(F)(F)F)c1)C1CCCCN1 (stereo not drawn)	103.5
COc1ccc(C2=NOC(CN3C(=O)c4ccccc4S3(=O)=O)C2)cc1 (stereo not drawn)	-175.4*
CSc1ccccc1C(=O)Nc1ccc2c(c1)CCC2	-135.2*
Cn1cccc1C(=O)OCc1csc(-c2ccccc2)n1	-112.4*
CCc1ccc(Nc2n[n+](-c3ccccc3)c(/C=C/c3ccccc3)s2)cc1	-169.2*
Clc1ccccc1OCc1nnc(-c2ccccc2Br)o1	-172.6*
O=C(Nc1ccncc1)c1ccc2ccccc2c1	-135.4*
COc1ccc(/C=C/C(=O)Nc2nonc2NC(C)=O)cc1	-155.4*
SMILES	aSyn 5UTR act
COc1cc2c(cc1NC(=O)CN1CCN(S(=O)(=O)c3ccccc3F)CC1)oc1ccccc12	-90.8*
CC(C)C(=O)Nc1cccc(NC(=S)NC(=O)c2cccs2)c1	-125.8*
COc1ccc(N/C=C\C(=O)c2ccc3c(c2)OCO3)cc1	-263.9*
COc1cc(NC(=O)c2cccs2)ccc1NC(=O)c1ccco1	-148.7*
O=C(Nc1ccc(NC(=O)c2ccco2)cc1)c1ccc2c(c1)OCCO2	60.9
N#CC1=C(N)Nc2nc3ccccc3n2C1c1ccc(F)cc1 (stereo not drawn)	-117.1*
COC(=O)C1=C(C)N(Cc2ccccc2)C(=NCc2cccc(C(F)(F)F)c2)N[C@H]1c1cccc(F)c1	56.6
O=C(N/N=C/c1ccccc1[N+](=O)[O-])c1cccs1	-125.3*
Cc1ccc(-c2nc3ccccc3s2)cc1NC(=O)c1ccc2c(c1)OCO2	-76.2*
Cc1c(/C(O)=C2/C(=O)C(=O)N(Cc3cccnc3)C2c2cccs2)cnn1-c1ccccc1 (stereo not drawn)	-152.3*
CCOc1ccc(S(=O)(=O)NCc2ccccn2)cc1NC(=O)c1ccccc1F	75.6
Cc1ccnc(NC(=O)c2sc3cc(Cl)ccc3c2Cl)c1	-139.6*
Cc1oc(=O)c(NC(=O)c2cccc(Cl)c2)cc1C(=O)c1ccccc1	-237.1*
COc1ccc(C(C)NC(=O)Nc2ccc(C(C)=O)cc2)cc1OC (stereo not drawn)	-99.7*
Cn1c(SCC(=O)c2ccccc2)nnc1-c1cccc(N)c1	-62.0*
CN(C)c1ccc(NC(=O)Nc2cccc(Cl)c2)cc1	-137.6*
CCOC(=O)Cc1csc(NC(=O)/C=C\c2ccccc2Cl)n1	-194.1*
O=[N+]([O-])c1nn(-c2ccc3c(c2)OCCO3)n(O)c1=NCCC1=CCCCC1	-139.4*
Cc1cccc(OCC(=O)Nc2ccc(NC(=O)c3ccco3)cc2)c1	-66.5*
Cc1ccc(F)cc1NCC(=O)Nc1ccc(Br)cc1	-145.6*
O=c1[nH]c(COc2ccc(Br)cc2Cl)nc2ccccc12	-166.5*
COc1ccc(N=Cc2cccc(C)c2O)cc1Cl	-138.0*
C/C(=N\NC(=O)c1ccc(O)cc1)c1cc2ccccc2o1	-98.0*
Cc1ccc(-n2c(C)nc3oc4ccccc4c(=O)c3c2=O)cc1	-240.7*
Nc1c(-c2ccccc2)cnn1-c1ccc(C(=O)O)cc1	-130.5*
SMILES	aSyn 5UTR act
Cc1cccc(OCCCC(=O)Nc2ccc(N(C)C)cc2)c1	-88.5*
CC(C)CCn1c(SCCc2ccccc2)nc2c1c(=O)[nH]c(=O)n2C	52.6
O=C(N/N=C/c1cc(Br)c(Br)o1)c1ccc2c(c1)OCCO2	-135.3*
Cc1nn(-c2ccccc2)c(Cl)c1/C=N/NC(=O)c1ccccc1F	-89.4*
CCOc1ccc(CCNC(=O)COC(=O)c2cccc(N(C)C)c2)cc1OCC	-89.9*
COC(=O)c1ccc(OS(=O)(=O)N(C)C)cc1	-87.8*
O=C(Nc1nccs1)c1ccc(CSc2ccccc2)o1	-125.8*
O=C(NC(=S)NNC(=O)c1cnccn1)c1ccc(F)cc1	70.3
COc1ccc(-n2cnc3cc(N)ccc32)cc1	-75.1*
